From PubChem BioAssay AID1347084 (National Center for Advancing Translational Sciences (NCATS), 2019) come the findings set out here.

Results filed as inconclusive are left out. The source made the active and inactive calls. The call rests on the fitted dose curve.

The assay in a line: qHTS for Inhibitors of the Functional Ribonucleoprotein Complex (vRNP) of Lymphocytic Choriomeningitis Arenaviruses (LCMV): LCMV Confirmatory Screen - GLuc reporter signal. The settings on record: LCMV minigenome vRNP, Gaussia luciferase reporter; series mostly up to 53.9 µM; activity change, negative = inhibition: at the top concentration. (In qHTS, concentration-response curves come from the screen itself.)
With `N#CC(=C(\N)Sc1ccccc1N)/C(C#N)=C(/N)Sc1ccccc1N`, the Potency was 27.3 µM (active). Same read-out and setting: the same measure for `Cn1cc(-c2ccncc2)c(-c2ccc(OCc3ccc4ccccc4n3)cc2)n1`: 24.3 µM (active); for `COC(=O)c1nc(Cl)c(Cl)nc1N`: 1.72 µM (active). Consider `CCC[C@H](N[C@@H](C)C(=O)N1[C@@H]2CCCC[C@H]2C[C@H]1C(=O)O)C(=O)OCC`, for which the “activity change, negative = inhibition” value was -6.4% (inactive). `NC(=O)N/N=C/c1ccc([N+](=O)[O-])o1`: the Potency was 24.3 µM (active). On to `CC(O)C(O)[C@H]1CNc2nc(N)[nH]c(=O)c2N1` (some centres not stated), for which the “activity change, negative = inhibition” value is 4.42% (inactive). With `COc1ccc2c(c1OC)CN1CCc3cc4c(cc3C1C2)OCO4` (configuration not stated), the Potency was 24.3 µM (active).

For `C=C(C)C1Cc2c(ccc3c2OC2COc4cc(OC)c(OC)cc4C2C3=O)O1` (configuration not stated), the Potency was 0.0153 µM (active).

`CCOC(=O)OCC/C(SC(=O)OCC)=C(\C)N(C=O)Cc1cnc(C)nc1N`: the “activity change, negative = inhibition” value is -12.6% (inactive). For `CC1=C(C)C(=O)C(CCCCC#CCCCC#CCO)=C(C)C1=O`, the Potency was 19.3 µM (active). In the case of `Cc1ccc2c(c1)C1CN(C)CCC1N2` (configuration not stated), the “activity change, negative = inhibition” value is -10.8% [at 19.4 µM] (inactive). Turning to `O=C(Nc1ccccc1)c1cc([N+](=O)[O-])ccc1Cl`, the Potency is 24.3 µM (active). For the molecule `Cc1cc(N)c2ccccc2[n+]1CCCCCCCCCC[n+]1c(C)cc(N)c2ccccc21`, the Potency is 1.09 µM (active). As for `CC1OC(=O)[C@@H](C(C)C)NC(=O)C(C(C)C)OC(=O)[C@H](C(C)C)NC(=O)C(C)OC(=O)[C@@H](C(C)C)NC(=O)C(C(C)C)OC(=O)[C@H](C(C)C)NC(=O)C(C)OC(=O)[C@@H](C(C)C)NC(=O)C(C(C)C)OC(=O)[C@H](C(C)C)NC1=O` (some centres not stated), the Potency was 0.153 µM (active). For the molecule `CCC(C)c1nccnc1OC` (configuration not stated), the “activity change, negative = inhibition” value is -25.6% [at 110 µM] (inactive). `O=C(Nc1ccc([N+](=O)[O-])cc1Cl)c1cc(Cl)ccc1O`: the Potency was 0.863 µM (active). Same read-out and setting: next, `FC(F)(F)c1ccc(C=Cc2nc(COc3ccc(CCCCn4ccnn4)cc3)co2)cc1`: 0.0153 µM (active).

As for `CCN(CC)C(=O)N[C@@H]1C=C2c3cccc4[nH]cc(c34)C[C@@H]2N(C)C1`, the “activity change, negative = inhibition” value is -19.4% (inactive). In the case of `CC(O)(P(=O)(O)O)P(=O)(O)O`, the “activity change, negative = inhibition” value is -11.6% (inactive). In the case of `CO/C=C(/C(=O)OC)c1ccccc1Oc1cc(Oc2ccccc2C#N)ncn1`, the Potency was 4.98 µM (active). The same measure, in the same setting: next, `CC12C(=O)OC(=O)C1(C)C1CCC2O1` (configuration not stated): 9.68 µM (active); `Fc1ccc(CNc2ncnc3ccc(F)cc23)cc1`: 8.63 µM (active); `CCC1OC2(C)C(O)C(/C=C/C=C/C=C/c3oc(=O)cc(OC)c3C)OC1(C)C2OC(C)=O` (configuration not stated): 0.109 µM (active).

As to `COCCOC(=O)C1=C(C)NC(C)=C(C(=O)OC/C=C/c2ccccc2)C1c1cccc([N+](=O)[O-])c1` (configuration not stated), the Potency was 21.7 µM (active). For the molecule `O=C1Cc2cc(CCN3CCN(c4nsc5ccccc45)CC3)c(Cl)cc2N1`, the “activity change, negative = inhibition” value was -22.9% (inactive). As to `COc1cccc(-c2ccc(NC(=O)C3=C(C(=O)O)CCC3)c(F)c2)c1`, the Potency was 3.85 µM (active). On the same count and under the same terms, next, `C=C(C)[C@H]1Cc2c(ccc3c2O[C@@H]2COc4cc(OC)c(OC)cc4[C@@H]2C3=O)O1`: 0.0544 µM (active).
